High-throughput results: PubChem BioAssay, several laboratories
HSF1 activator: increases HSF-1 driven luciferase reporter signal; actives 1.7% (n = 300,000); activation, % at 9 µM; AID 504408; NIH3T3-HGL HSF-1 luciferase reporter, MG132, 8 h; 100% = twice DMSO control signal;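 active = mean replicate activation of at least 50% with a set share of replicates each reaching 50%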
AHR activator: human AHR activation | AHR-responsive luciferase reporter cells, luminescence | P35869 | actives 2.5% (n = 320,000) | AID 2796 | activation, % at 5 µM; in the data active = activation above about 47%
Target sequence (P35869 whole entry, looked up): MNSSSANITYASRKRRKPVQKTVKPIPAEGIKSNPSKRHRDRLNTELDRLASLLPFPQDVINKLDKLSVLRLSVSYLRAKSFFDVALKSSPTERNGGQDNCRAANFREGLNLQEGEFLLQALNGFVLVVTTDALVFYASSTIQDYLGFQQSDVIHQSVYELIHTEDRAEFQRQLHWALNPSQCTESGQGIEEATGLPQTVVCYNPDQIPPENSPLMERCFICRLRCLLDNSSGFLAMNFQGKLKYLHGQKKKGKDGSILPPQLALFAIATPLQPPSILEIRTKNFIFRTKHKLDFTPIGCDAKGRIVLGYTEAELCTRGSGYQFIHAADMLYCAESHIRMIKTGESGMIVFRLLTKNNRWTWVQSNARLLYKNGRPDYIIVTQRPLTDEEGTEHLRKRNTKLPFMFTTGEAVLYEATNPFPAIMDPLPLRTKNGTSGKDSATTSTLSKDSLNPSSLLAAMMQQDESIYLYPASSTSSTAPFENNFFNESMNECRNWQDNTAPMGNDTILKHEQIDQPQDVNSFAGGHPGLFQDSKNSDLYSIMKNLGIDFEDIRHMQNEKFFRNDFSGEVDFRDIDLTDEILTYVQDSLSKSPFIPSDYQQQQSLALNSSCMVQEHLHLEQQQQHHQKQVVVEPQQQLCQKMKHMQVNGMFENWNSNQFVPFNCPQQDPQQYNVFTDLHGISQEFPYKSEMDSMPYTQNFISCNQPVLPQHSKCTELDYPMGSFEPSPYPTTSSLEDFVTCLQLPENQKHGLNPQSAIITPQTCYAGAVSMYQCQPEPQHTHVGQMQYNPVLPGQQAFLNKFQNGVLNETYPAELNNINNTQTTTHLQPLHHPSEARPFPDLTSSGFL
HSF1 inh: HSF1 inhibition. actives 0.77% (n = 300,000). AID 2098. NIH3T3-HGL HSE-luciferase, MG132-induced, luminescence 8 h; active compounds read low. activity change, negative = inhibition, % at 7.5 µM (by protocol);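 active = more than half of replicate wells show activity change below -50%, luminescence cut by over half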;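 also: luciferase reports HSF-1 transcriptional activity via heat shock element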
FXN GAA850 act: frataxin GAA850 promoter activation | AID 540364 | activation, % at 6 µM | actives 0.56% (n = 360,000) | HEK293 lucGAA850 FXN promoter luciferase reporter, 24 h; percent of 10 µM SAHA response;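 active = activation above the average of all compounds screened plus 3 SD, cutoff fixed separately per campaign, cut at about 7.5% in these data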
Numbers stand for hits; . = inactive; / = not tested or not shown. Sampled rows, rich in hits. Any-hit rate of the full collection: about 4.6%.

SMILES	HSF1 activator	AHR activator	HSF1 inh	FXN GAA850 act
C(=N\Nc1nn[nH]n1)/c1ccccc1	.	.	.	.
CC(C)(C)c1ccc(S(=O)(=O)NNC(=O)c2cc3ccccc3[nH]2)cc1	.	74	.	.
Cc1ccc(S(=O)(=O)N2CCC(=O)N(CCOCc3ccccc3C)CC2)cc1	.	.	.	.
COc1ccc(-c2c(C)c3cc(O)ccc3oc2=O)cc1OC	67	.	.	.
CCCc1ccc2oc(C(=O)N(C)Cc3ccn[nH]3)c(C)c2c1	.	.	.	.
Cc1ccc(C(=O)NC(C)c2ccc(-n3ccnc3)cc2)cc1 (centres undefined)	.	.	.	.
COc1ccc(NC(=O)c2[nH]c(C)c(C(C)=O)c2C)cc1S(=O)(=O)Nc1ccc(Br)cc1	89	.	.	.
CN1CCN(C(=S)Nc2ccc(Oc3ccccc3)cc2)CC1	.	.	.	.
CCOC(=O)c1nnn(CC(=O)N2N=C(c3ccc(Cl)cc3)CC2c2ccc(OC)cc2)c1C(=O)OCC (centres undefined)	.	.	.	.
Cc1ccc(NS(=O)(=O)c2ccc3c(c2)c(=O)n(C)c(=O)n3C)cc1F	.	.	.	.
Cc1noc(NS(=O)(=O)c2ccc(NC(=O)c3ccc(N4C(=O)c5ccccc5C4=O)cc3)cc2)c1C	.	.	.	.
N#C/C(=C/c1ccc(N2CCCCCC2)o1)c1ccc(Cl)cc1	93	.	.	.
CCOCc1c(C(=O)NC2CCCCCC2)oc2ccccc12	.	.	.	.
Cc1ccc(C(C(=O)NC2CCCC2)N2CCc3ccccc32)cc1 (centres undefined)	58	.	.	.
O=[N+]([O-])c1ccc(/C=C/C2=NN(c3ccccc3)C(c3ccco3)C2)o1 (centres undefined)	.	/	.	.
O=C(O)COc1ccccc1/C=N/NC(=O)c1cc(-c2ccccc2)nc2ccccc12	.	.	.	.
Cc1nc2ccc(N)cc2c(=O)n1Cc1ccc(Cl)cc1	.	.	.	.
Cc1ccc(Cn2c(Sc3nccc(C)n3)nc3c2c(=O)[nH]c(=O)n3C)cc1	.	.	.	.
CSc1ccccc1-c1nnc(-c2ccc(Cl)c(Cl)c2)o1	.	.	.	.
COc1ccc(C(CCN2CCOCC2)c2c(OC)cc(OC)c3c(-c4ccccc4)cc(=O)oc23)cc1 (centres undefined)	/	/	/	.
Cc1cc(C)nc(NC2=NCC(=O)N2c2cc(Cl)cc(Cl)c2)n1	.	.	.	.
COC(=O)CCC(=O)N(C)CC1CCCN(CCc2cccc(C(F)(F)F)c2)C1 (centres undefined)	.	.	.	.
CC(=O)c1cccc(Nc2nc(-c3cccnc3)cs2)c1	.	/	.	.
CCOC(=O)c1ccc2ncc(-c3ccccc3)nc2c1	62	/	.	.
C=C(C)c1cccc(C(C)(C)NC(=O)Nc2ncccn2)c1	.	.	.	.
SMILES	HSF1 activator	AHR activator	HSF1 inh	FXN GAA850 act
Cc1ccc(NC(=O)c2cccc(-n3cnnn3)c2)cc1Cl	/	56.2	/	.
COc1c2ccoc2cc2oc(=O)ccc12	/	.	/	.
Cc1cc(OCc2cc(C(=O)N(C)C3CCOC3)no2)cc(C)c1Cl (centres undefined)	64	.	.	.
CC(=O)/C=C/n1c(=S)oc2ccccc21	141.4	.	.	/
CCc1cc(C(=O)Nc2ncccc2O)sc1C	.	78	.	.
O=C(Nc1ccc(Br)cc1)c1cccc(S(=O)(=O)Nc2ccccn2)c1	.	61	.	.
CCc1nc2c(OCc3ccc(Cl)cc3)cccn2c1N(C)C(=O)c1ccccc1F	/	/	/	.
Cc1ccc(/C=C/C(=O)Nc2ccc(S(=O)(=O)Nc3ncccn3)cc2)cc1	.	.	.	.
O=C(NC(=S)Nc1nc(-c2ccccc2)cs1)c1ccco1	.	.	.	.
COc1ccc(NC(=O)COc2cccc3c2CCN(C)C3=O)c(OC)c1	.	77	.	.
CC1(C(=O)OCC(=O)Nc2ccc3ccccc3c2)CC1(Cl)Cl (centres undefined)	66	.	.	.
Cc1cc(C)c2c(c1)N[C@H](c1cccs1)[C@@H]1CCO[C@H]21	.	.	.	.
C=C(C)CN1C(=O)C(O)(CC(=O)c2ccc3c(c2)OCCO3)c2ccccc21 (centres undefined)	.	.	.	.
COc1ccc(C2CC(c3ccccc3)=NN2C(=O)COC(=O)c2cccc(S(=O)(=O)N3CCOCC3)c2)cc1 (centres undefined)	.	.	.	.
C=CCOC(=O)C1=C(C)Nc2nc3ccccc3n2C1c1ccncc1 (centres undefined)	62	.	.	.
N=C1C=CC=C2C1=NC1(CCCCC1)N2O	.	.	.	.
CC(=O)Nc1ccc(/C=C/c2nc3ccccc3o2)cc1	.	.	.	.
O=[N+]([O-])c1ccc(N=Cc2sc3ccccc3c2O)cc1	.	.	-84.1	.
CCNC(=S)N=Nc1c(O)[nH]c2ccc([N+](=O)[O-])cc12	.	.	.	.
NC(=O)COc1ccc(C(=O)/C=C2/C(=O)Nc3ccccc32)cc1	.	.	.	.
Cc1cc(C(=O)Nc2ccc3c(c2)CCC3)ccc1[N+](=O)[O-]	55.0	.	.	.
COc1nc(NCCN2CCOCC2)nc(Nc2ccccc2)n1	.	.	.	.
O=C(Oc1c(-c2ccccc2)c(=O)n2c3c(cccc13)CC2)c1ccco1	.	.	.	.
COc1cc2c(cc1NC(=O)c1cccnc1)CCCC2	.	.	.	.
O=C(NC(NC(=S)Nc1ccc(Cl)c(Cl)c1)C(Cl)(Cl)Cl)c1ccco1 (centres undefined)	.	.	.	.
SMILES	HSF1 activator	AHR activator	HSF1 inh	FXN GAA850 act
COc1cc(OC)c(OC)cc1/C=N/NC(=S)NCC1CCCO1 (centres undefined)	.	.	-69.9	.
Cc1cccc2sc(NNC(=O)c3ccc4c(c3)OCCO4)nc12	.	59	.	.
Cc1nc2nc(C)c(CCC(=O)NC(C)c3ccc4c(c3)OCCO4)c(C)n2n1 (centres undefined)	.	.	.	.
COc1cc(NC(=O)C/C(C)=N/NC(=O)c2cccc(O)c2)c(OC)cc1Cl	.	81.6	.	.
Cc1cc(=O)oc2ccc(OCc3ccccc3)cc12	.	51	.	.
Cc1c(C2(O)CCCCC2)[nH]c2cc(C(F)(F)F)ccc12	/	48	/	.
COc1cc(SC)ccc1C(=O)Nc1ccc2c(c1)CCC2	93	.	.	.
O=C(Nc1cc(=O)[nH]c2nc(-c3ccccc3)nn12)c1ccccc1Cl	.	.	.	.
CCN(CC)C(=O)CSc1ncnc2sc(C)c(C)c12	51.6	.	.	.
O=c1[nH]c(=S)[nH]cc1Oc1ccc(Br)cc1Br	/	/	/	.
O=C(O)COc1ccccc1/C=N/NC(=O)c1cc(-c2ccc(Cl)cc2)nc2ccccc12	.	64	.	.
CC(c1ccccc1)N1CCN(C(=O)CCl)CC1 (centres undefined)	.	.	-94.0	.
CC1CCN(C(=O)CSc2nc3c(cnn3-c3ccc(Cl)cc3)c(=O)[nH]2)CC1	.	.	-86	.
COc1ccc(-n2ncc3c(NCCCN4CCOCC4)ncnc32)cc1	.	.	-54.7	.
Cc1ccc(O)c(NC(=O)c2cc(-c3ccccc3)on2)c1	96.3	.	.	.
COc1ccc(Nc2nc(N)nc(CSc3n[nH]c(-c4ccccc4)n3)n2)cc1	.	48.6	.	.
COc1ccc2c(C)nc(Nc3nc(-c4ccccc4)cc(=O)[nH]3)nc2c1	95	.	.	.
Cc1c(C(=O)Nc2nc3ccccc3[nH]2)cccc1[N+](=O)[O-]	.	60	.	.
